High-throughput results deposited in PubChem by Fisher Drug Discovery Resource Center.
In the library only some 0.28% were active in any assay of this set; here they are far more common.
NPYLR7 ag: activates Aedes aegypti NPYLR7 receptor. AID 1259423. activation, % at 10 µM. HEK293T NPYLR7/Galpha15, GCaMP6s calcium fluorescence. 0.15% of 270,000 active; in the data active = activation above about 40%
mcGAS inh: inhibitors of mouse cGAS | Q8C6L5 | recombinant cGAS, Kinase-Glo ATP depletion luminescence | inhibition, % at 12.5 µM | 0.15% of 160,000 active | AID 1259399
hcGAS lum: inhibitors of human cGAS. Q8N884. recombinant h-cGAS, ATP depletion, Kinase-Glo luminescence. inhibition, % at 12.5 µM. 0.081% of 290,000 active
Target sequence (Q8N884 whole entry, looked up): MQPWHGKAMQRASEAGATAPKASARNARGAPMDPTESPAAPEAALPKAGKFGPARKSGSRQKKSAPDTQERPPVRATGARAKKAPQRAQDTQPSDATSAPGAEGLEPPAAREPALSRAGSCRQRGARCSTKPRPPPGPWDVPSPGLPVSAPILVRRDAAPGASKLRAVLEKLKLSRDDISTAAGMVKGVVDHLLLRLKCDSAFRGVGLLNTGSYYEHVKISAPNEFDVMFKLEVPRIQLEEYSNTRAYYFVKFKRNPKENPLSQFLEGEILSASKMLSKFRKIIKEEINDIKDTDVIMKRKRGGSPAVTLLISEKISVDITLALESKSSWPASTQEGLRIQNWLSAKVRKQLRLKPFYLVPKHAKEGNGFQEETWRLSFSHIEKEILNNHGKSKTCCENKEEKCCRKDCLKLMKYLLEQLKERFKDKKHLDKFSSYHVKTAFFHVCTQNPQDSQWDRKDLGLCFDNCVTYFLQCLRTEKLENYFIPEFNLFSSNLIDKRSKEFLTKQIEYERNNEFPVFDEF
Each line names hits and unclear results; the compound was inactive in the other large screens; ! = a repeat was not active. Rule as the data show it, unless noted: active = inhibition above about 40%; inactive = the rest.

CC(=O)N1CC(CO)C2(CCN(C(=O)C3CC=CC3)CC2)C1 (centres undefined)	none (no result: NPYLR7 ag)
Cc1cc2c(C(C)C)c(O)c(O)c(C=O)c2c(O)c1-c1c(C)cc2c(C(C)C)c(O)c(O)c(C=O)c2c1O	mcGAS inh 48!
CC1C(=O)N(c2ccc(F)cc2)CCN1C(=O)c1cccc(Br)c1 (centres undefined)	none
CS(=O)(=O)Nc1nc2n(n1)C(c1ccccc1)CC(c1ccc(Cl)cc1)=N2 (centres undefined)	NPYLR7 ag 66 (no result: mcGAS inh)
Cc1c(NC(=O)COC(=O)C(C#N)=Cc2ccc(N(C)C)cc2)c(=O)n(-c2ccccc2)n1C	NPYLR7 ag 50
OC12CC3CC(C1)CC(c1ccc(N=Cc4cccs4)cc1)(C3)C2	none (no result: mcGAS inh)
COc1cccc2c1C(=O)c1c(O)c3c(c(O)c1C2=O)C[C@@](O)(C(C)=O)C[C@@H]3OC1CC(N)C(O)C(C)O1 (some centres undefined)	hcGAS lum 61.4 (no result: mcGAS inh)
COc1ccc(Cl)cc1N1CCN(C(=O)c2cccc(F)c2)C(C)C1=O (centres undefined)	none
O=C(CCl)Nc1ccc2c(c1)C(=O)c1ccccc1C2=O	mcGAS inh 57
O=C1/C(=C/c2cc3cc(Br)ccc3o2)Oc2c1ccc(O)c2CN1CCCC1	none
N=C1/C(=C\c2ccco2)C(=O)N=C2SC(Cc3cccs3)=NN12	hcGAS lum 52 (no result: mcGAS inh)
COc1ccc(C)cc1-n1c(Cn2ccnc2)nnc1SCC(=O)O	none (no result: mcGAS inh)
CSc1nc2c(cnn2Cc2ccccc2)c(=O)[nH]1	none (no result: mcGAS inh)
Cn1ccnc1SCC(=O)c1cc(I)c(O)c(I)c1	mcGAS inh 76.4
COc1cc(C(=O)NCc2cccnc2)ccc1Oc1nc(Cc2ccc(F)cc2)ns1	none
CC1=NN(CCc2ccccc2)c2nc3c(c(=O)n(CCc4ccccc4)c(=O)n3C)n2C1	none
Cc1nc(C)c(CNC(=O)Nc2nc(C(C)C)cs2)s1	none (no result: mcGAS inh)
Cc1[nH]n2c(=O)c(C#N)c(-c3ccccc3)nc2c1-c1ccccc1	hcGAS lum 54 (no result: mcGAS inh)
Nc1c(S(=O)(=O)O)cc(Nc2cccc3ccccc23)c2c1C(=O)c1ccccc1C2=O	none (no result: mcGAS inh)
CN(C)Cc1ccc2ccc3cccc4ccc1c2c34	hcGAS lum 84 (no result: mcGAS inh)
CCNC(=O)CSc1ccc2c3c(cccc13)C(=O)c1ccccc1-2	none (no result: mcGAS inh)
CC1=NC(O)(C23CC4CC(CC(C4)C2)C3)C(C)S1 (centres undefined)	none (no result: NPYLR7 ag)
N#CC1C(=N)SC(=N)C(C#N)C1c1ccccc1F (centres undefined)	NPYLR7 ag 47!, mcGAS inh 59, hcGAS lum 68!
CC(C)S(=O)(=O)Oc1ccc(CN(Cc2ccco2)C(=O)c2cccc(F)c2)cc1	hcGAS lum 45
Cc1ccc(N=Cc2nc(-c3ccccc3Br)oc2O)cc1	none (no result: mcGAS inh)
CC1(C)C[C@@H]2C(=O)CC[C@H]3O[C@]3(C)CC[C@H]21	none (no result: mcGAS inh)
NC(=O)CSc1ccc(NC(=O)c2ccccc2)nn1	none
COc1ccc(OC)c(CCNc2nc3cnc(-c4ccc5c(c4)OCO5)cc3n2C)c1	NPYLR7 ag 71
O=C(N=Nc1c(O)[nH]c2ccc(Br)cc12)c1ccccc1Cl	NPYLR7 ag 72
CCOc1cc2c(C#N)c(N(CC(C)C)CC(C)C)nc(N)c2c(N)n1	none (no result: mcGAS inh)
COc1ccc(CN2CCC2(C)C(=O)Nc2ccc(C)c(O)c2)c2ccccc12 (centres undefined)	none (no result: mcGAS inh)
Cc1noc(C)c1C(=O)NCC1CCN(c2ccc(OC(F)(F)F)cc2)C1 (centres undefined)	none (no result: mcGAS inh)
O=C(O)C1Nc2ccc(Br)cc2C2C=CCC12 (centres undefined)	mcGAS inh 85
Cc1cc([N+](=O)[O-])ccc1N1C(=O)/C(=C\c2cccc(OCCO)c2)N(C)C1=S	none
Cc1ccc(-n2nc(-c3ccccc3)cc2C(=O)NCCc2ccc(Cl)cc2Cl)cc1	none
CCN1C(=O)/C(=C/c2ccc(N(C)C)cc2)SC1=S	none
N#Cc1c(N)oc2c3c(c(O)cc12)C(=O)c1ccccc1C3=O	hcGAS lum 48 (no result: mcGAS inh)
CC(C)Cc1nc(C2CN(C(=O)C3CCOCC3)CC23CCCC3)no1 (centres undefined)	none (no result: NPYLR7 ag)
O=C(CCl)c1ccc(NC(=O)c2ccco2)cc1	mcGAS inh 78
COc1ccc(-c2coc3cc(O)ccc3c2=O)c(OC)c1O	none
Cc1ncc(CNC(=O)N2CCC(C(C)C)CC2)s1	none (no result: mcGAS inh)
O=C(N=Nc1c(O)[nH]c2ccc(Br)cc12)c1ccccc1O	none
O=C(O)C1Nc2c(O)cccc2C2C=CCC12 (centres undefined)	none
COC(=O)c1cc(C2CC2)nc2c1c(-c1ccco1)nn2C1CCS(=O)(=O)C1 (centres undefined)	none (no result: mcGAS inh)
CS(=O)(=O)N1CCC(C2CCN(C(=O)c3cc(C4CC4)[nH]n3)C2)CC1 (centres undefined)	none (no result: NPYLR7 ag)
COc1ccc(Cc2nnc(SCC(=O)Nc3cccc(C)c3)[nH]c2=O)cc1	none
CC(C)c1ccc(S(=O)(=O)N=C2C=C(Cl)C(=O)c3ccccc32)cc1	none (no result: mcGAS inh)
COc1ccc(-c2coc3cc(O)ccc3c2=O)c(O)c1O	mcGAS inh 68, hcGAS lum 51 (no result: NPYLR7 ag)
O=C(Nc1nnc(-c2ccccc2)s1)c1ccccc1OC(F)F	none (no result: mcGAS inh)
N#CC(=Cc1ccc(Cl)cc1Cl)C(N)=S	mcGAS inh 66.8
CCC(CC)C(=O)Nc1c(C)n(C)n(-c2ccccc2)c1=O	none
O=c1nc2n3ccc(-c4ccncc4)cc3ncc-2s1	NPYLR7 ag 55
CC1CCN(c2ccc(NC(=O)Nc3cccc4ccccc34)cc2C(=O)NC(C)c2ccccc2)CC1 (centres undefined)	none
CCCN1C(=O)C(c2c(CC)[nH]n(-c3cc(C)ccc3C)c2=O)=C(N2CCC(C)CC2)C1=O	none
c1csc(-c2cnc3ccc(-c4ccncc4)nn23)c1	none
CC(C)c1nc(CC2NC(=O)c3ccccc32)n(-c2ccccn2)n1 (centres undefined)	none (no result: mcGAS inh)
CC(=O)NCCc1ccc(O)c(O)c1	NPYLR7 ag 88
O=c1[nH]c(CCl)nc2c1cnn2Cc1ccccc1	mcGAS inh 53.8
OC=c1ccc2cccc3nc(C(F)(F)F)nc1c23	NPYLR7 ag 77 (no result: mcGAS inh)
O=C(CCC(=O)NC1CCCC1)NCc1cc(-c2ccccc2)n[nH]1	none
COc1ccc(-c2cc3c(cn2)nc(NCc2ccccc2)n3C)c(C)c1	none
Cc1cc(NC(=O)CCl)ccc1N1CCCC1	none
COc1ccccc1-n1c(CNC(=O)c2ccc(S(=O)(=O)N(C)C)cc2)nnc1SCC(=O)N1CCc2ccccc21	none
Cc1cc(C)n(-c2cccc(-c3nccn3CCc3cccnc3)c2)n1	none (no result: mcGAS inh)
CCCCCCCCCCCCCCCC(=O)NCCO	none
O=[N+]([O-])c1ccc2c(c1)S(=O)(=O)C=C2	mcGAS inh 86
COc1cc(NC(=O)c2ccco2)c(OC)cc1Cl	none (no result: mcGAS inh)
O=C(NCc1cccc(C(F)(F)F)c1)c1csc(CSc2nnc(Cc3ccccc3)n2-c2ccccc2)n1	none
CCCC(=O)N1CCN(c2nc3nccc(-c4ccc(Cl)c(Cl)c4)n3n2)CC1	none (no result: NPYLR7 ag)
Cc1cc(C)cc(N2C(=O)CSC2c2ccc(NC(=O)CCl)cc2)c1 (centres undefined)	none
COc1ccc(NC(=O)C2C=CCN2)cc1NC(=O)c1ccco1 (centres undefined)	NPYLR7 ag 64
